Holding throughout (assay): DAPPL (digital affinity profiling via proximity ligation, sequencing); 10 mM Tris-HCl pH 7.5, 50 mM NaCl, 1 mM DTT, 4% glycerol, room temperature, 30 min; GST-TFs on glutathione beads, 16-mer random dsDNA library, 0.1% formaldehyde crosslink after washing; high values mean tight binding
Holding throughout (details): protein: recombinant; tags: N-terminal GST; dsDNA, one strand shown

In test [1] the target is T1, FLI1 (Homo sapiens, UniProt Q01543 1-452).
T1 sequence: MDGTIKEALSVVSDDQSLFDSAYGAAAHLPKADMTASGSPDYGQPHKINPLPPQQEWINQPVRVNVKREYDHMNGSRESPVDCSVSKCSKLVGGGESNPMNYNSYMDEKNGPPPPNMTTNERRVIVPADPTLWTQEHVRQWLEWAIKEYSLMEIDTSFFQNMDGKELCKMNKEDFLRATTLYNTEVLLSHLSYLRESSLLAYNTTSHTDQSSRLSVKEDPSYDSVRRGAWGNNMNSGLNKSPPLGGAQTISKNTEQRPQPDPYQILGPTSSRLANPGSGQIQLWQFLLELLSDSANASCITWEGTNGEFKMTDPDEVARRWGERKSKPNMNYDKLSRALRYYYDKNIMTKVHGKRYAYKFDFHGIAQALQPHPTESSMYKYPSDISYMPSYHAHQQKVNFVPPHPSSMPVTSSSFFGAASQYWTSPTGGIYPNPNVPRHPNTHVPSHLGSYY
The essentials: (§1)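 Each value of binding signal is a hexamer's read frequency for a factor divided by the same hexamer's frequency in the tag-only sample. Barcoded, bead-captured GST fusions of human transcription factors made in yeast were pooled with that sample and incubated with 200 nmole of a random double-stranded 16-mer DNA library in Tris/NaCl/DTT/glycerol buffer at room temperature for 30 min. Washing, 0.1% formaldehyde crosslinking, proximity ligation, PCR and Illumina NextSeq500 sequencing followed.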

Test [2] deals with ETV1 (Homo sapiens, UniProt P50549 1-477). The essentials: as §1
Sequence of ETV1 (P50549 whole entry): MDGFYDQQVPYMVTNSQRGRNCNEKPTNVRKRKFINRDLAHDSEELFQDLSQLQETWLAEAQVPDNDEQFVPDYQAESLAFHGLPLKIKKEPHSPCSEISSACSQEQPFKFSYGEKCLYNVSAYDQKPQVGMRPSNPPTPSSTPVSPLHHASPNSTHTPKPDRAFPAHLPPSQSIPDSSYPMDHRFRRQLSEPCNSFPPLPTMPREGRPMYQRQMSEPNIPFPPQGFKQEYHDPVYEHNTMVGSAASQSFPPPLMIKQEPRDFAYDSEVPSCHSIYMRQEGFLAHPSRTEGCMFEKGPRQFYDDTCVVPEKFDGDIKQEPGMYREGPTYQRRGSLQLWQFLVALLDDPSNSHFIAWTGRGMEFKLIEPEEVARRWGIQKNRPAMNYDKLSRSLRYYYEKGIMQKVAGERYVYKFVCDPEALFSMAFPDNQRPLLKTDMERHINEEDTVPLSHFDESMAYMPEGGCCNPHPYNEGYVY
The target in test [3] is T2, ERF (Homo sapiens, UniProt P50548 1-548).
T2 sequence: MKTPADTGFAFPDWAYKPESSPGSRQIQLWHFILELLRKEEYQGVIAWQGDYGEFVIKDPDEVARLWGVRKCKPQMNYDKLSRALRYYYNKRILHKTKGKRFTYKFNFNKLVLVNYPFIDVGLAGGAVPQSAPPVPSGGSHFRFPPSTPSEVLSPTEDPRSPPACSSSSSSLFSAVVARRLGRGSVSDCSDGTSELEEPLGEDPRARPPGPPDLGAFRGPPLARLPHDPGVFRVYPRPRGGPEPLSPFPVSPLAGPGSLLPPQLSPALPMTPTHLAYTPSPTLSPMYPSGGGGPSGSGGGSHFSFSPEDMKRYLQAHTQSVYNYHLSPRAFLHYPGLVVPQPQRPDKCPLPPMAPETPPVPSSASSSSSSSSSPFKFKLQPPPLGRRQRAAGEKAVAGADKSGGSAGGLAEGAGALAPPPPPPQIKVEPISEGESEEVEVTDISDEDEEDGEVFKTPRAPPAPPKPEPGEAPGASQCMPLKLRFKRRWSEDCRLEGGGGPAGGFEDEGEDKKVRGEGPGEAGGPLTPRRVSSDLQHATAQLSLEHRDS
The procedure, abridged:
as §1

Test [4] addresses T3, ETV7 (Homo sapiens, UniProt Q9Y603 1-341).
T3 sequence: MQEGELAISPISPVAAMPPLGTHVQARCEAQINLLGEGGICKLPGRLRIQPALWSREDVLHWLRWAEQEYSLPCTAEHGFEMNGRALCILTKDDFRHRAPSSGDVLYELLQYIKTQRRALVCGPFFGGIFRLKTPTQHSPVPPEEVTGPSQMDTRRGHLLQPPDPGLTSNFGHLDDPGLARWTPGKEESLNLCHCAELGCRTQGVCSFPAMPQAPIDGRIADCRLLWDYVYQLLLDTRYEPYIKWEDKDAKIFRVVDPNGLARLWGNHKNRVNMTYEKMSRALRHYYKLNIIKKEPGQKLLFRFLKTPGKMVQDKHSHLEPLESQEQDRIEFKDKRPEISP
The procedure, abridged:
as §1

Test [5] deals with T4, ELK4 (Homo sapiens, UniProt P28324-2 1-405).
T4 sequence: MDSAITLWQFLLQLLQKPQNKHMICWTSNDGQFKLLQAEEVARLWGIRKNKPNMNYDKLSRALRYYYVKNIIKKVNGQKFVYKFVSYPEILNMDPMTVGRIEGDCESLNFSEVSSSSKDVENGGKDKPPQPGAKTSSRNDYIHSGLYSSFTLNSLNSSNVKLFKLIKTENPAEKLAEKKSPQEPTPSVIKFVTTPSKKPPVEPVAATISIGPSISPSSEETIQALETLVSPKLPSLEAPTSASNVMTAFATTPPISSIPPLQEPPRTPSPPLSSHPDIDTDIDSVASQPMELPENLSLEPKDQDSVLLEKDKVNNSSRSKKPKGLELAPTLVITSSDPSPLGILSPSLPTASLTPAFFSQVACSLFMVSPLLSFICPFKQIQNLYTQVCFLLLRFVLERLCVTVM
The essentials: as §1

The target in test [6] is T5, ETV2 (Homo sapiens, UniProt O00321 1-342).
T5 sequence: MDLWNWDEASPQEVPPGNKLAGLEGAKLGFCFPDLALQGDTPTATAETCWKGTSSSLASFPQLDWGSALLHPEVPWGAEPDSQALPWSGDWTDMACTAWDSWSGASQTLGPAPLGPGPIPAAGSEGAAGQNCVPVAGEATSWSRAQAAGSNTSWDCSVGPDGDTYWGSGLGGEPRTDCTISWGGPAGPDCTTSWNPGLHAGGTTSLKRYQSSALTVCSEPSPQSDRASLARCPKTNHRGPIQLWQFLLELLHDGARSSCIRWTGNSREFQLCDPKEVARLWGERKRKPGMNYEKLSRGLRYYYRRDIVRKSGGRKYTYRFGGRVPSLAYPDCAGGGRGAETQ
The essentials:
as §1

The target in test [7] is T6, ETV3 (Homo sapiens, UniProt P41162-2 1-143).
T6 sequence: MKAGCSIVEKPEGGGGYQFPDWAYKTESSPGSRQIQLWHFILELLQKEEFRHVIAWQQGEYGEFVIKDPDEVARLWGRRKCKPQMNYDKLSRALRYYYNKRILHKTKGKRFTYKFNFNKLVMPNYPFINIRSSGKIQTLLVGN
The procedure, abridged:
as §1

The target in test [8] is ETV6 (Homo sapiens, UniProt P41212 1-452). The essentials: as §1
Sequence of ETV6 (P41212 whole entry): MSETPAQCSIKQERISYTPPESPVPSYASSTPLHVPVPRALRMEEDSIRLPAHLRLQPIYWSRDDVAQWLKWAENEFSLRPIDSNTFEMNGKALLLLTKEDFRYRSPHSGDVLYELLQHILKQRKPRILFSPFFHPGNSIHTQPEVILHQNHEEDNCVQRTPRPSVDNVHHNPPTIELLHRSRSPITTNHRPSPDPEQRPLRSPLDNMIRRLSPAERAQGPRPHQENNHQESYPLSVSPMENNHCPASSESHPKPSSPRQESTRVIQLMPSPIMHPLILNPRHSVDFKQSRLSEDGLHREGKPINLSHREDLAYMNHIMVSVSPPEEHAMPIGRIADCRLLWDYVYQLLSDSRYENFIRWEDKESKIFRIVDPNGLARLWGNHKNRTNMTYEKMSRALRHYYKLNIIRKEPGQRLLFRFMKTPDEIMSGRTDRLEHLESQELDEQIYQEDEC
For test [9], the target named is T7, GABPA (Homo sapiens, UniProt Q06546 1-454).
T7 sequence: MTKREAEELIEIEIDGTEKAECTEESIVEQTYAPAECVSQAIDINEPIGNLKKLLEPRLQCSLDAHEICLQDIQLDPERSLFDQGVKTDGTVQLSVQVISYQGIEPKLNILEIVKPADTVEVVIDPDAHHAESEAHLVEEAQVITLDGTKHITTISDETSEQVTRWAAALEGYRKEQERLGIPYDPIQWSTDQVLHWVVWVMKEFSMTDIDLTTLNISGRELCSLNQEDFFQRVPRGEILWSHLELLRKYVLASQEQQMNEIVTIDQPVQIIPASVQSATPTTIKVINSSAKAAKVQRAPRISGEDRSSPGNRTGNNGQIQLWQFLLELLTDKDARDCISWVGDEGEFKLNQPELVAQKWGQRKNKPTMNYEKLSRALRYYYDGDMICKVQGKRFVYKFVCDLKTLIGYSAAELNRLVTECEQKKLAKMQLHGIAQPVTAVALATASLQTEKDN
The procedure, abridged: as §1

Test [10] has as its target T8, ERG (Homo sapiens, UniProt P11308 1-479).
T8 sequence: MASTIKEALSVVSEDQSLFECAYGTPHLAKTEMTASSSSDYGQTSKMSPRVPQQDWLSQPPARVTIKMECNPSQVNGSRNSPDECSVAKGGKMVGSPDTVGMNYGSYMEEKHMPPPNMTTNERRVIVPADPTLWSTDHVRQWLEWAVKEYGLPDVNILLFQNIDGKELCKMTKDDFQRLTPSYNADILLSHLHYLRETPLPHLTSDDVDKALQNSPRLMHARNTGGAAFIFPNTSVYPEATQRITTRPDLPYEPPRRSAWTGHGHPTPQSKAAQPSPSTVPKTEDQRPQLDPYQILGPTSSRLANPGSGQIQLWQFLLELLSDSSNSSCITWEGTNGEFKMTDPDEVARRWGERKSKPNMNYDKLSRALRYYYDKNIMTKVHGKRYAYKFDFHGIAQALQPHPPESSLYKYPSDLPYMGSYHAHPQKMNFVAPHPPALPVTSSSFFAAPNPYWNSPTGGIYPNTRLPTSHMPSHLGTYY
The procedure, abridged: as §1

Test [11] has as its target ELF1 (Homo sapiens, UniProt P32519 1-619). The essentials:
as §1

For test [12], the target named is T9, EHF (Homo sapiens, UniProt Q9NZC4 1-300).
T9 sequence: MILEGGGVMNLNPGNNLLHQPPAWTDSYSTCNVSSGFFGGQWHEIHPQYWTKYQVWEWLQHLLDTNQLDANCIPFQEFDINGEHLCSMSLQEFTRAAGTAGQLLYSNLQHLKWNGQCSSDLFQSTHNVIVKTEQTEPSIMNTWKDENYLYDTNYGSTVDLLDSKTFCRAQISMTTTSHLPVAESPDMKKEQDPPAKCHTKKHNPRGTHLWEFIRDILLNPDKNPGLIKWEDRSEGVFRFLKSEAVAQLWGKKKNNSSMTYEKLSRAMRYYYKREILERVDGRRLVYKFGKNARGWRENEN
The procedure, abridged: as §1

The target in test [13] is SPIB (Homo sapiens, UniProt Q01892 1-262). The essentials:
as §1

The target of test [14] is T10, ELK3 (Homo sapiens, UniProt P41970 1-407).
T10 sequence: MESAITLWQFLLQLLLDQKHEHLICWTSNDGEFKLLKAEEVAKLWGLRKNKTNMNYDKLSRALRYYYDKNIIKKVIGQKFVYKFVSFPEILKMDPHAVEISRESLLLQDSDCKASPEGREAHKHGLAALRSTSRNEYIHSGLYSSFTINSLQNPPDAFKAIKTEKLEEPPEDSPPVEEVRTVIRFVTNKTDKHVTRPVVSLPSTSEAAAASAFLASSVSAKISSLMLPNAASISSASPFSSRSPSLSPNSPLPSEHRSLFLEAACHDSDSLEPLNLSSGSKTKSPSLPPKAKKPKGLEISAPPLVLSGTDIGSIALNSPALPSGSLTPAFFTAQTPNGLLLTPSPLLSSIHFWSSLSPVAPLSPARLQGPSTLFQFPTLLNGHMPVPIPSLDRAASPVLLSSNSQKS
The procedure, abridged: as §1

Test [15] addresses T11, ETV3L (Homo sapiens, UniProt Q6ZN32 1-361).
T11 sequence: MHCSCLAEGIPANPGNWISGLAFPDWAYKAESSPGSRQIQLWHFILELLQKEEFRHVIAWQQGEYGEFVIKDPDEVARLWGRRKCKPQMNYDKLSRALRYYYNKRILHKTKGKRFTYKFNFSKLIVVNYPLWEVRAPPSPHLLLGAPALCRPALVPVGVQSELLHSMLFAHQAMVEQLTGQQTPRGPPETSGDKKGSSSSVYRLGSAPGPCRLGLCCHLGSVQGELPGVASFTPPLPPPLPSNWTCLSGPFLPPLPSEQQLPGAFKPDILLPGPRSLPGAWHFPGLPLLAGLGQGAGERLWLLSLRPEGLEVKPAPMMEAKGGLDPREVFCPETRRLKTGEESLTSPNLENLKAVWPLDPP
The procedure, abridged: as §1

Sequence of SPIB (Q01892 whole entry): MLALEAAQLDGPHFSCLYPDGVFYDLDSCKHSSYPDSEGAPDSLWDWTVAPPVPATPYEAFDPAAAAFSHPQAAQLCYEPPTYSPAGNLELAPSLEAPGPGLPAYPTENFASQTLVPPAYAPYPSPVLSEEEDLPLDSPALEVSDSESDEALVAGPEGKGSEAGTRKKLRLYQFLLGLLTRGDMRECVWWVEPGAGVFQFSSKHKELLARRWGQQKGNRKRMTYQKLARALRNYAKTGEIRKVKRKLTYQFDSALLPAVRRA
Sequence of ELF1 (P32519 whole entry): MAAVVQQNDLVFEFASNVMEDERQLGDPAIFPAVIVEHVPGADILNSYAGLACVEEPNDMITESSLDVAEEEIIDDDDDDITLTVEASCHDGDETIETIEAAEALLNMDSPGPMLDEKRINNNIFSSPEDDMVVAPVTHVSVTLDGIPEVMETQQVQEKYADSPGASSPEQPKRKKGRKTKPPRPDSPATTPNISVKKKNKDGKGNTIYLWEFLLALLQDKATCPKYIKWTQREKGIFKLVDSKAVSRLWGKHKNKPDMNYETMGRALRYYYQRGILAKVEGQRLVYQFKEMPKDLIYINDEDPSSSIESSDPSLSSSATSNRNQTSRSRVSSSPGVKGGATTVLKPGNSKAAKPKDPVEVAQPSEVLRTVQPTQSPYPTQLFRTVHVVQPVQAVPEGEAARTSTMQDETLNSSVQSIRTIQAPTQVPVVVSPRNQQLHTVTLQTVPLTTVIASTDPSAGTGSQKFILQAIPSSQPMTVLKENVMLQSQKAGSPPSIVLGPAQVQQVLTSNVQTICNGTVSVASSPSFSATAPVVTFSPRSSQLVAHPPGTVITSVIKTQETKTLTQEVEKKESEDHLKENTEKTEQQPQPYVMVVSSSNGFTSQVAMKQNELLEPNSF

CGTTGG: the binding signal in test [1] is 1.08 fold enrichment (6-mer frequency, TF over GST control); in test [2] it was 1.01 fold enrichment (6-mer frequency, TF over GST control); in [3], 1.07 fold enrichment (6-mer frequency, TF over GST control); in [4], 1.07 fold enrichment (6-mer frequency, TF over GST control).
For the sequence TGTTGG, in test [1], the binding signal is 1.01 fold enrichment (6-mer frequency, TF over GST control).
With GTGCGC, the binding signal in test [1] was 1.02 fold enrichment (6-mer frequency, TF over GST control); in [5], 1.15 fold enrichment (6-mer frequency, TF over GST control); in test [6], 1.02 fold enrichment (6-mer frequency, TF over GST control); in test [7] it was 1.04 fold enrichment (6-mer frequency, TF over GST control); in test [8], 1.03 fold enrichment (6-mer frequency, TF over GST control).
In the case of CCTGGC, the binding signal in [1] was 1.03 fold enrichment (6-mer frequency, TF over GST control); in test [9], 1.1 fold enrichment (6-mer frequency, TF over GST control); in [10], 1.15 fold enrichment (6-mer frequency, TF over GST control); in [11] it was 1.07 fold enrichment (6-mer frequency, TF over GST control); in test [12] it was 1.04 fold enrichment (6-mer frequency, TF over GST control); in test [13], 1.03 fold enrichment (6-mer frequency, TF over GST control). Moreover, the binding signal was 1.06 fold enrichment (6-mer frequency, TF over GST control) in test [14]; 1.13 fold enrichment (6-mer frequency, TF over GST control) in test [5]; 1.27 fold enrichment (6-mer frequency, TF over GST control) in test [6]; 1.04 fold enrichment (6-mer frequency, TF over GST control) in test [2]; 1.03 fold enrichment (6-mer frequency, TF over GST control) in test [3]; 1.08 fold enrichment (6-mer frequency, TF over GST control) in test [15]. Besides, the binding signal in [7] is 1.01 fold enrichment (6-mer frequency, TF over GST control); in test [8], 1.08 fold enrichment (6-mer frequency, TF over GST control).

Values taken from publication PMC7862700, “An all-to-all approach to the identification of sequence-specific readers for epigenetic DNA modifications on cytosine”.
